# Where “and” joins values, the source holds several entries; their conditions need not be identical. Identical values can stand only once. Results filed as inconclusive are left out. Calls of active or inactive are those of the source. Calls follow the shape of the dose curve; as a rule, active = well fitted curve in the direction sought with a large enough effect; inconclusive = small, poorly fitted or top-dose-only effect, or another doubt; inactive = no such curve, though single readings can be large; an effect the other way counts as inactive or inconclusive.
# Legend:
# [1] = molecular target: Cytochrome P450 3A4 (Homo sapiens) (UniProt P08684); experiment: qHTS Assay for Inhibitors and Substrates of Cytochrome P450 3A4 (AID 884); also: potency is read from the fitted curve at half-maximal effect; nearly all actives have a fitted effect of over 50% in size
# Chain of Cytochrome P450 3A4 (Homo sapiens) (P08684 whole entry, looked up): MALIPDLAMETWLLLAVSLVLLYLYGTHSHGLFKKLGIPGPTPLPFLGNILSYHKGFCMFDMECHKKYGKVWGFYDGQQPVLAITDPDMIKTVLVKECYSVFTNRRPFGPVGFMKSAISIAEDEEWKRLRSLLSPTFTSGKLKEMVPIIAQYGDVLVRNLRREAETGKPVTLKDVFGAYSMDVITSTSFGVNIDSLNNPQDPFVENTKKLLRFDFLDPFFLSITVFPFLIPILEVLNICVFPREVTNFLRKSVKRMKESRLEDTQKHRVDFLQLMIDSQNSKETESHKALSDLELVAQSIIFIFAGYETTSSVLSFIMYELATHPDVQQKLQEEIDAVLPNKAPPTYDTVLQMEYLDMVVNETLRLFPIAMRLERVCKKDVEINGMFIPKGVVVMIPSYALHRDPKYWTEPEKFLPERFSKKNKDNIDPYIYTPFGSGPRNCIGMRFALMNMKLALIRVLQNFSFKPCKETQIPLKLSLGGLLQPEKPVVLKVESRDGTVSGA
# Method in brief: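 Luminescent readout of luciferin produced by CYP3A4 (20 nM) dealkylation of Luciferin-PPXE, 25 uM (its KM). NADPH-driven reaction ran 60 min at RT after 10 min compound preincubation; data scaled to 57 uM ketoconazole as 100% inhibition.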
# [2] = molecular target: Cytochrome P450 3A4 (Homo sapiens) (UniProt P08684); experiment: qHTS Assay for Activators of Cytochrome P450 3A4 (AID 885); also: nearly all actives have a fitted effect of over 65% in size
# Method in brief: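 CYP3A4 activity: Luciferin-PPXE O-dealkylation, 25uM substrate, 200mM KPO4, RT throughout. Read-out is luciferase luminescence; higher values reflect activation.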
# [3] = molecular target: Cytochrome P450 2D6 (Homo sapiens) (UniProt P10635); experiment: qHTS Assay for Inhibitors and Substrates of Cytochrome P450 2D6 (AID 891); also: potency is read from the fitted curve at half-maximal effect; nearly all actives have a fitted effect of over 60% in size
# Chain of Cytochrome P450 2D6 (Homo sapiens) (P10635 whole entry, looked up): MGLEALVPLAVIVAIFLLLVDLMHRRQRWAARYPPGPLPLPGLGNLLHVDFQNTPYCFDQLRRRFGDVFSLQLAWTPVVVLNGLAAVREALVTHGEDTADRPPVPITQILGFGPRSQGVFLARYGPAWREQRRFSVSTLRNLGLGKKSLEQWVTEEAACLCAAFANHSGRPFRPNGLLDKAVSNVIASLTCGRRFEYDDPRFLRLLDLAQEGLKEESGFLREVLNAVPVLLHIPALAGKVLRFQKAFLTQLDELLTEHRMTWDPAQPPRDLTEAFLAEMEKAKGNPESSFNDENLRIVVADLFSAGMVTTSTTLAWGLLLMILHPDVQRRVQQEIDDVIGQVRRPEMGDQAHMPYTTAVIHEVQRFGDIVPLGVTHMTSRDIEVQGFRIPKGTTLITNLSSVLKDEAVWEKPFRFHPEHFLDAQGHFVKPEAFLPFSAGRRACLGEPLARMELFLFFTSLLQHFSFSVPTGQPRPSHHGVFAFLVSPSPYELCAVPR
# Method in brief: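 Luminescent read-out of luciferin formed by 5 nM human CYP2D6 demethylating 30 uM Luciferin-ME EGE (Km level) over 60 min at room temperature after NADPH regeneration addition. Data normalized to full inhibition by 1.43 uM quinidine.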
# [4] = molecular target: Cytochrome P450 2C19 (Homo sapiens) (UniProt P33261); experiment: qHTS Assay for Inhibitors and Substrates of Cytochrome P450 2C19 (AID 899); also: potency is read from the fitted curve at half-maximal effect; nearly all actives have a fitted effect of over 60% in size
# Chain of Cytochrome P450 2C19 (Homo sapiens) (P33261 whole entry, looked up): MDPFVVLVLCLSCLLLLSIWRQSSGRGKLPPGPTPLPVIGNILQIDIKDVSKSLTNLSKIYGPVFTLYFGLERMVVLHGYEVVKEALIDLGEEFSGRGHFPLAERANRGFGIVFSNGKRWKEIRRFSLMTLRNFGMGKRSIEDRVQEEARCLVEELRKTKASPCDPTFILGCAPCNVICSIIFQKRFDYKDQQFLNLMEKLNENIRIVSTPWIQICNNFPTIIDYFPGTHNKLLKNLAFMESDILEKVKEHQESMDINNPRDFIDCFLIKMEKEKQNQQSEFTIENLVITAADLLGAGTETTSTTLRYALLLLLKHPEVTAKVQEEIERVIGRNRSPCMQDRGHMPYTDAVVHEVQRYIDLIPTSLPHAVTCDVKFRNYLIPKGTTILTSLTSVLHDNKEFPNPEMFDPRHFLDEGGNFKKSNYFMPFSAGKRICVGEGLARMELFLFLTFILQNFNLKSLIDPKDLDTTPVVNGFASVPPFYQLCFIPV
# Method in brief: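 Luminescent read-out of luciferin formed from Luciferin-H EGE (10uM, equal to KM). Enzyme 5nM in 50mM KPO4; compound added, 10 min at 37C, then NADPH regenerating system for 60 min at 37C. Full inhibition defined by 57uM ketoconazole.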
smiles,measurement,setting,value
COC(=O)c1cccc(C23CC4(C2)[C@H](CN(C)[C@@H]4c2ccccc2)C3c2ccccc2)c1 (stereo partly drawn),Potency,[1],7.94 µM (active)
same,Potency,[2],inactive
CCC1=C(OC(=O)N(CC)CC)N2C(=O)OC(=NCC(=O)OC)[C@]2(C)[C@H]2C1=CC[C@H]1C(=O)NC(=O)[C@H]12,Potency,[1],12.6 µM (active)
same,Potency,[2],inactive
CCC1=C2CC[C@H]3C(=O)N(CC(=O)OC)C(=O)[C@H]3[C@H]2[C@@]2(C)C(=O)N(Cc3ccccc3)C(=O)N2C1=O,Potency,[1],15.8 µM (active)
same,Potency,[2],inactive
COc1ccc(O[C@H]2C=C[C@@H](c3ccccc3)O[C@@H]2CO/N=C\[C@@H](C)[C@H](OCc2ccccc2)C(C)C)cc1,Potency,[1],3.98 µM (active)
same,"activity change, positive = activation",[2],-73.9% [at 11.4 µM] (inactive)
CCCOc1ccc(Br)cc1-c1cc(-c2ccc(Cl)cc2)[nH]c1-c1ccncc1,Potency,[1],1.26 µM (active)
same,Potency,[2],inactive
COc1ccc(O[C@H]2C=C[C@@H](c3ccccc3)O[C@H]2COC(=O)CC/C(C)=N\O[C@@H](C)c2cc(-c3c(C)cc(C)cc3C)no2)cc1,Potency,[1],3.16 µM (active)
same,"activity change, positive = activation",[2],-63.2% [at 11.4 µM] (inactive)
CCC1=C(OC(=O)N(CC)CC)N2C(=O)OC(=NCCc3c[nH]c4ccccc34)[C@]2(C)[C@H]2C1=CC[C@H]1C(=O)N(CC(=O)OC)C(=O)[C@H]12,Potency,[1],2 µM (active)
same,Potency,[2],inactive
CCC1=C(OC(=O)N(CC)CC)N2C(=O)OC(=NCC(=O)OC)[C@]2(C)[C@H]2C1=CC[C@H]1C(=O)N(C)C(=O)[C@H]12,Potency,[1],12.6 µM (active)
same,Potency,[2],inactive
CCC1=C(OC(=O)N(CC)CC)N2C(=O)OC(=NCCc3c[nH]c4ccccc34)[C@]2(C)[C@H]2C1=CC[C@H]1C(=O)NC(=O)[C@H]12,Potency,[1],2.51 µM (active)
same,Potency,[2],inactive
CCCNC(=O)OC[C@@H]1O[C@H](CCO/N=C(\C)CCN2CCCc3nc(C)c(C)cc32)C=C[C@@H]1Oc1ccc(OC)cc1,Potency,[1],3.98 µM (active)
same,"activity change, positive = activation",[2],-70.1% [at 11.4 µM] (inactive)
O=C1[C@H]2[C@H]3[C@H](O)[C@H](O)C/C(=N/OC[C@@H](O)COCc4ccco4)[C@@H]3CC[C@@H]2C(=O)N1Cc1ccc2c(c1)OCO2,Potency,[1],3.16 µM (active)
same,"activity change, positive = activation",[2],-99.9% [at 11.4 µM] (inactive)
CCCNC(=O)OC[C@@H]1O[C@H](c2ccccc2)C=C[C@@H]1Oc1ccc(OC)cc1,Potency,[1],3.98 µM (active)
same,"activity change, positive = activation",[2],-82.9% [at 11.4 µM] (inactive)
COC(=O)c1cccc(C23CC4(C2)[C@H](CN(Cc2cccnc2)[C@@H]4c2ccccc2)C3c2ccccc2)c1 (stereo partly drawn),Potency,[1],1.58 µM (active)
same,Potency,[2],inactive
Cc1ccc2oc(=O)c3c4cc(O)c(O)cc4oc3c2c1,Potency,[1],20 µM (active)
same,Potency,[2],inactive
O=c1oc2ccccc2c2oc3cc(O)c(O)cc3c12,Potency,[1],20 µM (active)
same,Potency,[2],inactive
COC(=O)N1[C@H](Cc2ccccc2)C=C[C@]1(C)C(=O)NCc1ccc(N(C)C)cc1,Potency,[1],0.794 µM (active)
same,Potency,[2],inactive
C=CC[C@@H]1C=C[C@H](O/N=C(\C)CCN2CCCc3nc(C)c(C)cc32)[C@H](CO)O1,Potency,[1],2.51 µM (active)
same,"activity change, positive = activation",[2],-70.1% [at 11.4 µM] (inactive)
COC(=O)c1cccc(C23CC4(C2)[C@H](CN(Cc2cccnc2)[C@@H]4c2ccccc2)C3c2ccc(Cl)nc2)c1 (stereo partly drawn),Potency,[1],2 µM (active)
same,Potency,[2],inactive
COC(=O)c1cccc(C23CC4(C2)[C@H](CN(Cc2cccnc2)[C@@H]4c2ccccc2)C3c2ccc(C(F)(F)F)cc2)c1 (stereo partly drawn),Potency,[1],2.51 µM (active)
same,Potency,[2],inactive
CCC1=C(OC(=O)N(CC)CC)N2C(=O)OC(=NCCOC)[C@]2(Cc2ccccc2)[C@H]2C1=CC[C@H]1C(=O)N(CC(=O)OC)C(=O)[C@H]12,Potency,[1],6.31 µM (active)
same,Potency,[2],inactive
c1ccc(C2[C@H]3CN(Cc4cccnc4)[C@H](c4ccccc4)C34CC2(c2cccnc2)C4)cc1 (stereo partly drawn),Potency,[1],1.58 µM (active)
same,Potency,[2],inactive
COc1cccc([C@@H]2Oc3ccc(OC)cc3/C(=N/O[C@@H](C)c3cn([C@H]4COC[C@H]4O)nn3)[C@@H]2O)c1,Potency,[1],3.16 µM (active)
same,"activity change, positive = activation",[2],-74.6% [at 11.4 µM] (inactive)
COC(=O)c1cccc(C23CC4(C2)[C@H](CN(CC2CCCCC2)[C@@H]4c2ccccc2)C3c2ccc(Cl)nc2)c1 (stereo partly drawn),Potency,[1],15.8 µM (active)
same,Potency,[2],inactive
Cn1c(=O)c(C(=O)COC(=O)c2cc(-c3ccco3)nc3ccccc23)c(N)n(CC2CC2)c1=O,Potency,[1],7.94 µM (active)
same,Potency,[2],inactive
C=CC[C@@H]1C=C[C@H](O/N=C\[C@@H](C)[C@H](OCc2ccccc2)C(C)C)[C@H](CO)O1,Potency,[1],3.98 µM (active)
same,"activity change, positive = activation",[2],-73.8% [at 11.4 µM] (inactive)
N#Cc1ccc(C23CC4(C2)[C@H](CN(Cc2cccnc2)[C@@H]4c2ccccc2)C3c2ccccc2)cc1 (stereo partly drawn),Potency,[1],3.98 µM (active)
same,Potency,[2],inactive
COc1cccc([C@@H]2Oc3ccc(OC)cc3C(=O)[C@H]2O)c1,Potency,[1],3.98 µM (active)
same,"activity change, positive = activation",[2],-83.3% [at 11.4 µM] (inactive)
CCC1=C(OC(=O)N(CC)CC)N2C(=O)OC(=NCCOC)[C@]2(Cc2ccccc2)[C@H]2C1=CC[C@H]1C(=O)N(C)C(=O)[C@H]12,Potency,[1],7.94 µM (active)
same,Potency,[2],inactive
CN1C[C@@H]2C(c3ccc(Cl)nc3)C3(c4ccccc4)CC2(C3)[C@H]1c1ccccc1 (stereo partly drawn),Potency,[1],12.6 µM (active)
same,Potency,[2],inactive
COC(=O)[C@@H]1C[C@H]2CC[C@H](O)C[C@H]2N1Cc1ccccc1OC(=O)c1cccs1,Potency,[1],2.51 µM (active)
same,Potency,[2],inactive
CCC1=C2CC[C@H]3C(=O)N(CC(=O)OC)C(=O)[C@H]3[C@H]2[C@@]2(Cc3ccccc3)C(=NCCOC)OC(=O)N2C1=O,Potency,[1],12.6 µM (active)
same,Potency,[2],inactive
COc1c(O)c(O)cc2c1oc1c3cc(C)ccc3oc(=O)c21,Potency,[1],25.1 µM (active)
same,Potency,[2],inactive
COC(=O)C/C=C\[C@@H](C)[C@@H](/C=N\O[C@@H](C)CN1CCCCc2nc(C)c(C)cc21)NS(=O)(=O)c1ccc(C)cc1,Potency,[1],3.98 µM (active)
same,"activity change, positive = activation",[2],-78.5% [at 11.4 µM] (inactive)
CCc1cc(C(C)=O)c(O)cc1OCCCCCC(C)(C)c1nn[nH]n1,Potency,[1],10 µM (active)
same,Potency,[2],inactive
Cc1cc2c(nc1C)CCCCN2C[C@H](C)O/N=C\[C@@H](C)[C@H](OCc1ccccc1)C(C)C,Potency,[1],3.98 µM (active)
same,"activity change, positive = activation",[2],-76.1% [at 11.4 µM] (inactive)
COC(=O)c1ccc(C(NC(=O)OCc2ccccc2)/C(C)=C/[C@@H](C)C(=O)N2CCN(C)CC2)cc1 (stereo partly drawn),Potency,[1],1.26 µM (active)
same,Potency,[2],inactive
COC(=O)c1ccc(C(NC(=O)OCc2ccccc2)/C(C)=C/[C@@H](C)C(=O)Nc2ccc(OC)cc2)cc1 (stereo partly drawn),Potency,[1],2.51 µM (active)
same,Potency,[2],inactive
COC(=O)[C@@H]1C[C@H]2CC[C@H](O)C[C@H]2N1Cc1ccc(Cl)cc1,Potency,[1],12.6 µM (active)
same,Potency,[2],inactive
CCc1cc2c(nc1CC)CCN(CC/C(C)=N/O[C@@H](C)c1cc(-c3c(C)cc(C)cc3C)no1)C2,Potency,[1],3.98 µM (active)
same,"activity change, positive = activation",[2],-69% [at 11.4 µM] (inactive)
COC(=O)[C@@H]1C[C@@]2(O)[C@@H](O)[C@@H](O)[C@@H](O)C[C@H]2N1CC(c1ccccc1)c1ccccc1,Potency,[1],3.16 µM (active)
same,Potency,[2],inactive
C#CCCCO/N=C1/C[C@@H](O)[C@@H](O)[C@@H]2[C@H]3C(=O)N(c4ccc(F)cc4F)C(=O)[C@@H]3CC[C@@H]12,Potency,[1],3.16 µM (active)
same,"activity change, positive = activation",[2],-61.6% [at 11.4 µM] (inactive)
CCC1=C2CC[C@H]3C(=O)N(CC)C(=O)[C@H]3[C@H]2[C@@]2(C)C(=NCCc3c[nH]c4ccccc34)OC(=O)N2C1=O,Potency,[1],3.98 µM (active)
same,Potency,[2],inactive
C[C@@H]1C=C[C@](Cc2ccccc2)(C(=O)NCCN2CCOCC2)N1C(=O)c1ccccc1,Potency,[1],5.01 µM (active)
same,Potency,[2],inactive
COC(=O)C/C=C\[C@@H](C)[C@@H](/C=N\O[C@@H](C)c1cn([C@H](CO)Cc2ccccc2)nn1)NS(=O)(=O)c1ccc(C)cc1,Potency,[1],3.98 µM (active) and 2 µM (active)
same,"activity change, positive = activation",[2],-101% [at 11.4 µM] (inactive) and -92.7% [at 11.4 µM] (inactive)
CCN1C(=O)[C@H]2[C@H]3[C@H](O)[C@H](O)C/C(=N/O[C@@H](C)c4cc(-c5c(C)cc(C)cc5C)no4)[C@@H]3CC[C@@H]2C1=O,Potency,[1],3.98 µM (active)
same,"activity change, positive = activation",[2],-72.9% [at 11.4 µM] (inactive)
Clc1ccc(C2[C@H]3CN(Cc4cccnc4)[C@H](c4ccccc4)C34CC2(c2cccnc2)C4)cn1 (stereo partly drawn),Potency,[1],2.51 µM (active)
same,Potency,[2],inactive
CCC1=C2CC[C@H]3C(=O)NC(=O)[C@H]3[C@H]2[C@@]2(Cc3ccccc3)C(=NCc3ccccc3)OC(=O)N2C1=O,Potency,[1],6.31 µM (active)
same,Potency,[2],inactive
C[C@H]1C2=C3C(C[C@H]4C(=O)N(c5ccccc5)C(=O)[C@H]4[C@H]3[C@@]3(Cc4ccccc4)C(=NCCc4c[nH]c5ccccc45)OC(=O)N3C2=O)[C@H]2C(=O)N(c3ccccc3)C(=O)[C@H]21 (stereo partly drawn),Potency,[1],2.51 µM (active)
same,Potency,[2],inactive
COC(=O)[C@H](Cc1ccccc1)NC(=O)[C@]1(C)C[C@H]1[C@H](NC(=O)OCc1ccccc1)c1ccccc1,Potency,[1],2 µM (active)
same,Potency,[2],inactive
CC(=O)OCC1OC(C#Cc2ccc(C)cc2C)C=CC1OC(C)=O (stereo not drawn),Potency,[1],3.16 µM (active)
same,"activity change, positive = activation",[2],-83.4% [at 11.4 µM] (inactive)
same,Potency,[3],3.98 µM (active)
COc1cccc([C@H]2Oc3ccc(OC)cc3/C(=N\O[C@@H]3O[C@H](COC(C)=O)[C@H](OC(C)=O)[C@H](OC(C)=O)[C@H]3OC(C)=O)[C@@H]2O)c1,Potency,[1],3.16 µM (active)
same,"activity change, positive = activation",[2],-77% [at 11.4 µM] (inactive)
same,Potency,[3],3.16 µM (active)
COc1ccc(O[C@H]2C=C[C@@H](c3ccccc3)O[C@H]2COC(=O)CC/C(C)=N/O[C@@H]2O[C@H](COC(C)=O)[C@H](OC(C)=O)[C@H](OC(C)=O)[C@H]2OC(C)=O)cc1,Potency,[1],5.01 µM (active)
same,"activity change, positive = activation",[2],-91.6% [at 11.4 µM] (inactive)
same,Potency,[3],3.16 µM (active)
same,Potency,[4],1.58 µM (active)

# Source: PubChem BioAssay (NCATS)
